We go through one compound from PubChem BioAssay AID1561 (National Center for Advancing Translational Sciences (NCATS), 2009).

The source made the active and inactive calls. Calls come from the whole dose curve; as a rule, active = well fitted curve in the direction sought with a large enough effect; inactive = no such curve, though single readings can be large or run the other way.

The experiment in a line: Secondary Assay for lipid storage modulators. Cytotoxcity. The following applies: Drosophila S3 cells viability, CellTiter-Glo luminescence, 24 h; series mostly up to 46.1 µM. The text has this:
NIH Molecular Libraries Probe Production Centers Network [MLPCN] NIH Chemical Genomics Center [NCGC] MLPCN Grant: TBA Assay Submitter (PI): Beller, Mathias; Max-Planck-Institut fur Biophysikalische Chemie, Germany. NCGC Assay Overview: Storing lipids as a reservoir for energy or the anabolism of elementary metabolites is a common feature of probably all cells and is conserved from bacteria to humans. The universal cellular lipid storage organelle is the so-called lipid storage droplet (LD). Although ubiquitous, LDs share a simple structure composed of a hydrophobic core that harbors the storage lipids, which is shielded by a droplet-specific phospholipid monolayer to which proteins are attached. The current model of LD biogenesis involves an incorporation of the lipid core into the membrane leaflets of the endoplasmic reticulum (ER) followed by a subsequent budding-like maturation of a LD, which ultimately pinches off. Once released, LD volume can increase by localized lipogenesis or fusion of existing droplet. Storage lipids are re-mobilized enzymatically by lipase activity. […]
Assay Protocol Summary: Cytotoxcity assay was performed with embryonic Drosophila S3 cells (Bloomington Drosophila Genomics Resource Center [DGRC]). […] Luminescence was detected on the Perkin Elmer ViewLux.
`COC(=O)c1ccccc1NC(=O)c1ccc(F)cc1`: the result was inactive.
